The text below walks through data of PubChem BioAssay (NCI).

Compounds without any hit were thinned out: in the full panel of roughly 83,000, 20% have a hit.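 Cell lines were cultured in 96-well plates, exposed to a single compound concentration, and assessed for percent growth 48 hours later.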 A number with no mark means an inactive call. Calls of active or inactive are those of the source. How the source made its calls: active means growth percent below 10; inactive means the rest.

In this assay the test system is HL-60(TB) leukemia. Nature of the assay: NCI-60 one-dose screen, 48 h (100 = growth as untreated, 0 = no growth, -100 = all killed). The settings on record: 10 µM unless noted.
Take `Cc1ccc2c(=O)cc(C(=O)Nc3sc4c(c3C(=O)NCc3cccnc3)CCCC4)oc2c1C`: the growth was 88.3%. Next, `C/C=C/CC(C)C(O)C1C(=O)NC(CC)C(=O)N(C)CC(=O)N(C)C(CC(C)C)C(=O)NC(C(C)C)C(=O)N(C)C(CC(C)C)C(=O)NC(C)C(=O)NC(C)C(=O)N(C)C(CC(C)C)C(=O)N(C)C(CC(C)C)C(=O)N(C)C(C(C)C)C(=O)N1C` (configuration not stated): -9.23% (active); `Brc1ccc(C2CC(c3cccc(Nc4ccncc4)c3)=NN2c2ccccc2)cc1` (configuration not stated): 56.9%. Consider `COc1ccc(S(=O)(=O)N(Cc2ccc3c(n2)C=CC(C)(C)O3)C2CCC2)cc1OC`, for which the growth is -13.5% (active). The figure for `Cn1cc(-c2csc(-c3cn(C)c4ncccc34)n2)c2cc(Br)cnc21` is 83.1%.

For the compound `N#CC1=C(N)Oc2c(sc3c(F)cccc23)C1c1ccc([N+](=O)[O-])cc1` (configuration not stated), the growth is -7.41% (active).

`Oc1ccc(N=Cc2ccc(OCc3ccccc3)cc2)cc1`: the growth was 104%. As to `O=C(/C=C\c1ccc2c(c1)OCO2)/C=C/c1ccc2c(c1)OCO2`, the growth is 42.8%. Next, `CCNCC(C)(C)O`: 102%; `COc1ccc2c(c1OC)CO[C@@H]2[C@H]1c2c(cc3c(c2OC)OCO3)CCN1S(=O)(=O)c1cn(C)cn1`: -0.0238% (active); `O=C(NCc1ccc(Cn2c(=O)sn(-c3ccccc3)c2=O)cc1)OCc1ccc2cccc(O)c2n1`: -56.8% (active).

With `CCCCCCCCCOc1c(OC)cc(C2CC(=O)Nc3c2c(C)nn3-c2nc3ccccc3[nH]2)cc1OC` (configuration not stated), the growth is 9.26% (active). The figure for `COc1ccc(C2CC(=O)Nc3c2c(C)nn3-c2nc3ccccc3[nH]2)cc1` (configuration not stated) is -17% (active); for `C=CC(=O)Nc1cc2c(Nc3ccc(F)c(Cl)c3)ncnc2cc1C#CC(C)(C)N1CCN(C)CC1` it is -47.6% (active); for `COc1cc(/C=C2\CN(S(=O)(=O)c3ccccc3)C/C(=C\c3cc(CN4CCCC4)c(O)c(OC)c3)C2=O)cc(CN2CCCC2)c1O` it is -14.8% (active). Next, `CCNc1cc2c(cc1Br)-c1ccccc1C2=O`: 110%.

Consider `O=S(=O)(NCCNc1nccc(-c2c(-c3ccc(F)c(O)c3)nc3sccn23)n1)c1ccc(Cl)cc1`, for which the growth is -26.9% (active).

Take `CC(=O)OC1CCC2(C)C(=CC3C4CCC(=O)C4(C)CCC32)C1` (configuration not stated): the growth is 91%. The figure for `COc1cc(NC(=O)CCSc2nc3ccccc3c(=O)n2Cc2ccccc2)cc(OC)c1OC` is 104%; for `CC1=CC=C(NC(=O)/C=C/c2ccccc2)CC1Nc1nccc(-c2cccnc2)n1` (configuration not stated) it is -0.0857% (active). In the case of `CCOC(=O)C1=C(N)Oc2c(sc3c(C)cccc23)C1c1ccc(Cl)cc1` (configuration not stated), the growth was 1.5% (active). Next, `Cc1ccccc1COc1ccc(-c2ccnn2-c2ccc(Cl)cc2)cc1`: 13.3%; `O=C1Nc2cc(Cl)ccc2/C1=C\c1c(-c2ccc(F)cc2)nc2ccccn12`: -46% (active); `CC1(C)C(N)=Nc2cc(OCCCN3Cc4ccccc4C3)c(OCC3CC3)cc21`: 36.2%. The figure for `CO/N=C(/C(=O)NC1C(=O)N2C(C(=O)O)=C(COC(N)=O)CSC12)c1ccco1` (configuration not stated) is 109%. The figure for `CC(C)=CC(=O)OCC(=O)O[C@@H]1C[C@]2(C(C)C)O[C@@]1(C)[C@@H]1CC[C@@H](C)[C@H]1[C@@H]2OC(=O)/C=C/c1ccccc1` is 85%.

For the compound `c1ccc2c(c1)Cc1ccccc1N2CCN1CCCCC1`, the growth is 85.1%. In the case of `N#Cc1cc(-c2ccnc(Nc3ccc(NC(=O)CCl)cc3)n2)ccc1N1CCCC1`, the growth was -49.2% (active). As for `COc1cc(C(=O)/C=C/c2c(-c3ccc(F)cc3)nc3sccn23)cc(OC)c1OC`, the growth was 32%. Next, `Nc1ccc(-n2c(=O)oc3ccc(Cl)cc3c2=O)c(Cl)c1`: -42.8% (active); `Nc1ccccc1NC(=O)c1ccc(CSc2nc(N3CCOCC3)c3cccn3n2)cc1`: -19.4% (active). The figure for `N#CC(C#N)N=Nc1ccc(Cl)cc1Cl` is 53%. Next, `CN1CCN(CC(=O)Nc2ccc3ncnc(Nc4ccc(Oc5cccc(C(F)(F)F)c5)c(Cl)c4)c3c2)CC1`: -35.7% (active). In the case of `CCN(CC)CCCC(C)NCc1ccccc1` (configuration not stated), the growth was 105%.

Turning to `COc1cc(C2c3cc4c(cc3C3OC(=O)C2C3CO)OCO4)cc(OC)c1OC` (configuration not stated), the growth is -17.2% (active). With `CCCC(=O)OCC(COC(=O)CCC)OC(=O)CCC`, the growth is 100%. The figure for `Cc1cccc(N2CCN(C(=S)c3ccc4c(c3)OCO4)CC2)c1` is -20% (active).
